In the library only some 0.92% were active in any assay of this set; here they are far more common.
TDP1 block = TDP1 (human) enzyme inhibition. Potency, µM (series often up to 130 µM), for the others: at the top dose activity change, negative = inhibition, actives largely listed as inhibitors. recombinant TDP1, AlphaScreen DNA substrate cleavage. 0.28% of 350,000 active. AID 485290. Q9NUW8; further: nearly all actives have a fitted effect of over 40% in size
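Compounds were preincubated with Tdp1 (1 nM final) for 15 min at room temperature before substrate (15 nM final) started a 5 min reaction; beads (10 ug/ml final) were then added for 10 min before AlphaScreen detection.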
APE1 inh = APE1 (human) endonuclease inhibition | AID 2517 | recombinant APE1, TAMRA/BHQ-2 abasic DNA cleavage fluorescence | P27695 | Potency, µM (doses to about 65.8 µM), for inactives: at the highest dose activity change, negative = inhibition, most hits filed as inhibitors | 0.35% of 350,000 active;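 further: plate controls were vehicle for no effect and reference inhibitor for full effect; nearly all actives have a fitted effect of over 55% in size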
Target sequence (P27695 whole entry, looked up): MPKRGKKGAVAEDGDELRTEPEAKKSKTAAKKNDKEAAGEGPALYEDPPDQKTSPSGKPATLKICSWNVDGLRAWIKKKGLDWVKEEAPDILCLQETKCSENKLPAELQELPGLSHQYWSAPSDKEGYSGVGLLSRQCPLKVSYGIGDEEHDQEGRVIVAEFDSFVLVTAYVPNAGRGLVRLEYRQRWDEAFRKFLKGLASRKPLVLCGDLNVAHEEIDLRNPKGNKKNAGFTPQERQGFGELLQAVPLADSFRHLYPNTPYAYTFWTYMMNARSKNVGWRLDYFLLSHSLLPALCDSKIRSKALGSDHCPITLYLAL
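Compound pre-exposure to 0.75 nM APE1, 15 min at ambient temperature. Reaction initiated with 50 nM TAMRA/BHQ-2 THF substrate, read immediately in kinetic mode, 525 nm excitation, 598 nm emission.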
BLM helicase inh = Bloom syndrome helicase (human) inhibition. Potency, µM (titrated, usually from 56.1 µM), without a hit: at the top dose activity change, negative = inhibition, usual class: inhibitors. 0.2% of 350,000 active. recombinant BLM DNA unwinding, fluorescence dequenching. P54132;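 further: plate controls were vehicle for no effect and no enzyme for full effect; nearly all actives have a fitted effect of over 35% in size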
FEN1 inh = blocks human flap endonuclease 1; 0.35% of 390,000 active; Potency, µM (titrated, usually from 114 µM), for the others: at the top dose activity change, negative = inhibition, usual class: inhibitors; Recombinant FEN1 flap cleavage, fluorescence, 15 min; further: nearly all actives have a fitted effect of over 65% in size
Target sequence (P39748 whole entry, looked up): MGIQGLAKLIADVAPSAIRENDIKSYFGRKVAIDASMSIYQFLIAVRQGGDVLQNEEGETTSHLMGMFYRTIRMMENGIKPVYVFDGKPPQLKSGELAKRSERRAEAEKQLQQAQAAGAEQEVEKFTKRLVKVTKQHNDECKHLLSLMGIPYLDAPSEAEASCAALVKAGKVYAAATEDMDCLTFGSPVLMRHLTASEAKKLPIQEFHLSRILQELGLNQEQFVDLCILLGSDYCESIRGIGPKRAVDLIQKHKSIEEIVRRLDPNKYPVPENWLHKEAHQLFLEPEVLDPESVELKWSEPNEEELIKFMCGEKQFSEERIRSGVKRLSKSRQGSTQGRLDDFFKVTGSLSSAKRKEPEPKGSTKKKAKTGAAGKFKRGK
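Read-out was taken twice, immediately and after 15 min, following addition of 50 nM substrate to 10 nM FEN1 that had sat with test compound for 15 min at room temperature. Curves came from a four-parameter Hill model.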
RECQ1 inh-1 = inhibitors of human RECQ1 DNA helicase; AID 2549; Potency, µM (series often up to 57.3 µM), inactives show at the highest dose activity, negative = inhibition, usual class: inhibitors; 0.54% of 240,000 active; P46063; RECQ1 DNA unwinding, red fluorescence kinetic read;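 further: plate controls were vehicle for no effect and no enzyme for full effect; nearly all actives have a fitted effect of over 30% in size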
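RECQ1T1 50 nM; forked duplex (20 bp + 30-nt ss tails) 200 nM, ATP 2 mM final; pH 8.0, 2 mM MgCl2, 2.5 ug/ml poly(dI-dC); 15 min compound preincubation; discontinuous kinetic read over 2 h at RT.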
RECQ1 inh conf = confirmation of human RECQ1 helicase inhibitors; shares compounds with RECQ1 inh-1; RECQ1 helicase DNA unwinding, fluorescence; Potency, µM (top dose mostly 229 µM), without a hit: at the top dose activity change, negative = inhibition, most hits filed as inhibitors; 28% of 610 active; AID 2708; further: nearly all actives have a fitted effect of over 45% in size
RECQ1 ADP FP = ADP displacement flagged in RECQ1 inhibitor counter-screen; shares compounds with RECQ1 inh-1; ADP fluorescence polarization displacement counterscreen; Potency, µM (series often up to 228 µM), without a hit: top-dose activity change, negative = inhibition, usual class: inhibitors; 27% of 530 active; AID 2711; further: nearly all actives have a fitted effect of over 45% in size
RECQ1 inh-2 = RECQ1 helicase inhibition confirmed, round 2 | 15% of 1,100 active | shares compounds with RECQ1 inh-1 | Potency, µM (doses to about 119 µM), for the others: at the highest dose activity, negative = inhibition, most hits filed as inhibitors | recombinant RECQ1 DNA unwinding, red fluorescence; further: nearly all actives have a fitted effect of over 50% in size
Active calls of the source: *; i = inactive; ? = inconclusive; nt = not tested or not shown; [ ] = remark or other dose. The call rests on the fitted dose curve; in most records, active means well fitted curve in the direction sought with a large enough effect; inconclusive means small, poorly fitted or top-dose-only effect, or another doubt; inactive means no such curve, though single readings can be large; an effect the other way counts as inactive or inconclusive. Unless noted, on the % scale 0 is the no-effect control and ±100 the full control effect; potency means the concentration at half of the fitted maximal effect.

SMILES | TDP1 block | APE1 inh | BLM helicase inh | FEN1 inh | RECQ1 inh-1 | RECQ1 inh-2 | others
CC(C)(C)n1ncc2c(=O)n(Cc3cccc(C(F)(F)F)c3Cl)cnc21 | nt | -1% | nt | -23% | nt | nt
CC(C)c1ccc(C(=O)Nc2cc(-c3ccccc3F)nn2-c2ccccc2)cc1 | 8% | nt | -3% | -21% | nt | nt
CC(=O)C(Sc1ccc2nnc(-c3ccc(C)cc3)n2n1)C(C)=O | 2% | -15% | -6% | -20% | ? | ?
CCn1c(/C=C/c2ccccc2[N+](=O)[O-])nc2ccccc2c1=O | 9% | -5% | -8% | 1% | -4% | nt
CC(=O)Nc1ccc(S(=O)(=O)N2CCCN(S(=O)(=O)c3ccc4c(c3)OCCO4)CC2)cc1 | 2% | nt | nt | nt | nt | nt
O=C(Nc1cccc(C(F)(F)F)c1)c1ccc2c(c1)nnn2C1CCCC1 | 0% | nt | -3% | -2% | nt | nt
COc1cc(/C=C2\SC(N)=NC2=O)ccc1OCC(=O)Nc1ccc(C)cc1 | -11% | 2% | -16% | -20% | ? | ?
Cc1cc(N/N=C/c2ccccc2Br)nc2ccccc12 | 6% | 2% | -2% | -16% | -4% | nt
COc1ccc2[nH]c(=O)c(CN(Cc3ccco3)Cc3nnnn3Cc3ccccc3)cc2c1 | 7% | 2% | -1% | -5% | i | nt
Cc1ccc(C)c(OCCn2c(-c3ccc(Cl)cc3)nc3ccccc3c2=O)c1C | nt | nt | -2% | 1% | nt | nt
O=C(NCc1ccco1)C(=O)NCC1OCCN1S(=O)(=O)c1cc(F)ccc1F (configuration not stated) | -9% | ? | -12% | -2% | 18µM* | nt | RECQ1 inh conf=6%[114 µM];RECQ1 ADP FP=-3%[91.9 µM]
N#Cc1c(-c2ccc(Cl)cc2)no[n+]1[O-] | nt | -4% | nt | nt | nt | nt
Cc1[nH][nH]c(=O)c1C(c1ccc(-c2ccc(F)cc2)o1)c1c(C)[nH][nH]c1=O | 10% | -8% | -22% | 0% | 7% | nt
CCN(CC)C(=O)CSc1nc2ccc(NC(=O)CSc3nccn3C)cc2s1 | 3% | 0% | -12% | -12% | 20µM* | -13% | RECQ1 inh conf=?;RECQ1 ADP FP=?
COc1cccc(-n2c(C)cc(/C=C3/C(=N)N4C(=NC3=O)SN=C4S(C)(=O)=O)c2C)c1 | 4% | 18% | -23% | -15% | -12% | nt
Cn1cc(-c2nc3cnc(N4CCNCC4)nc3n(C3CC3)c2=O)c2ccccc21 | nt | ? | 1% | nt | -7% | nt
Cc1ccc(NC(=O)COC(=O)CNC(=O)c2cccc([N+](=O)[O-])c2)cc1S(=O)(=O)N1CCCCCC1 | 6% | ? | -9% | 1% | 32µM* | -16%
C=CCC(C)(O)C(=O)OCC (configuration not stated) | 2% | -1% | -2% | nt | i | nt
CCc1cccc(-n2nnc(S(=O)(=O)c3ccc(OC)cc3)c2C)c1 | -3% | nt | -10% | -18% | nt | nt
O=C(/C=C/c1ccco1)Nc1sc2c(c1C(=O)O)CCC2 | nt | ? | 5% | -12% | 35µM* | ?
Cc1ccc(NC(=O)c2ccccc2NS(=O)(=O)c2ccc(Cl)s2)cc1 | 6% | 16% | -6% | 8% | 40µM* | -18%
CCOC(=O)C1CCN(C(=O)Nc2ccc3nc(-c4ccco4)c(-c4ccco4)nc3c2)CC1 | 35µM* | 7.9µM* | 4.5µM* | ? | 10µM* | ?
COCCN(C(=O)c1cc2c(s1)CCC2)c1c(N)n(CC(C)C)c(=O)[nH]c1=O | ? | -7% | nt | -2% | nt | nt
C=CCN1C(=O)CS/C1=C(\C#N)S(=O)(=O)c1ccc(C)cc1 | 11% | -5% | -10% | -12% | 20µM* | ?
NC(=O)C1CCN(c2nc(-c3ccc([N+](=O)[O-])cc3)cs2)CC1 | nt | 38% | nt | nt | nt | nt
SMILES | TDP1 block | APE1 inh | BLM helicase inh | FEN1 inh | RECQ1 inh-1 | RECQ1 inh-2 | others
O=C(O)C1=CC(c2ccc(Br)cc2)n2ncnc2N1 (configuration not stated) | -2%[12.3 µM] | nt | 1% | 1% | nt | nt
CCOc1ccc(OCc2ccc(C(=O)O)o2)cc1 | nt | ? | 3% | -10% | -6% | nt
CC1(C(=O)O)NCCc2cc(O)c(O)cc21 (configuration not stated) | nt | 5.6µM* | nt | nt | 6.3µM* | nt | RECQ1 inh conf=?;RECQ1 ADP FP=3.2µM*
ClCC1CSC(=NC23CC4CC(CC(C4)C2)C3)O1 (configuration not stated) | 0% | 2% | -5% | 10% | 12% | nt
CCc1ccc2[nH]c(=O)c(CN(Cc3ccccc3OC)Cc3nnnn3Cc3ccco3)cc2c1 | 6% | ? | -8% | -17% | ? | -19%
Cc1c(C)n(C(=O)CSc2nc3ccccc3[nH]2)c2ccccc12 | nt | 14µM* | -11% | -9% | 8.9µM* | 35µM* | RECQ1 inh conf=50µM*;RECQ1 ADP FP=3%[91.9 µM]
O=C(Nc1ccc(S(=O)(=O)N2CCCCC2)cc1)c1ccc(CN2CCc3ccccc3C2)cc1 | -4% | -7% | -11% | -6% | ? | -14%
Cc1ccc(-c2csc(=Nc3ccc(F)cc3)n2Cc2ccc3c(c2)OCO3)cc1C | 1% | nt | -5% | 3% | nt | nt
O=c1c(O)c(-c2ccc(O)cc2)oc2ccc(O)cc12 | 11% | -1% | 3% | nt | -3% | nt
O=C(c1ccc(-n2cccc2)cc1)N1CCOCC1 | 5% | 0% | 4% | 5% | -4% | nt
CC(C)CCOc1ccc(C(CC(N)=O)C(=O)O)cc1 (configuration not stated) | 1% | 2% | 0% | -9% | -9% | nt
O=C(O)CCC(=O)N1CCc2cc(S(=O)(=O)N3CC=C(c4ccccc4)CC3)ccc21 | nt | -6% | -6% | -2% | -17% | nt | RECQ1 inh conf=-3%;RECQ1 ADP FP=?
O=c1cc(-c2ccc(O)cc2)oc2c([C@@H]3O[C@H](CO)[C@@H](O)[C@H](O)[C@H]3O)c(O)c([C@@H]3O[C@H](CO)[C@@H](O)[C@H](O)[C@H]3O)c(O)c12 | 0% | ? | -2% | -11% | -8% | nt
CCCN(CCC)C(=O)c1ccc2c(=O)n(Cc3ccco3)c(=S)[nH]c2c1 | 0% | ? | ? | -7% | ? | -15%
O=C1/C(=C/c2ccc(Br)cc2)Oc2cc(O)ccc21 | nt | -1% | -7% | 0% | nt | nt
